Results filed as inconclusive are left out. Active and inactive are the calls of the source. Unless noted, the call rests on the fitted dose curve; in most records, active means well fitted curve in the direction sought with a large enough effect in the repeat runs; inconclusive means weak or mixed curves; inactive means no such curve, though single readings can be large; an effect the other way counts as inactive or inconclusive.
Experiments:
[1] = qHTS assay for small molecules that induce genotoxicity in human embryonic kidney cells expressing luciferase-tagged ATAD5 (AID 651632); further: nearly all actives have a fitted effect of over 15% in size
Outline: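 Test compounds were delivered by pin tool onto HEK293T reporter cells (2,000/well) expressing ATAD5 fused to luciferase. After 16 hr at 37C, 5% CO2, Amplite was added for 30 min at room temperature and luminescence was measured.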

[2] = qHTS assay for small molecules that induce genotoxicity in human embryonic kidney cells expressing luciferase-tagged ATAD5 - cell viability (AID 651634; calls by dose curve; further: nearly all actives have a fitted effect of over 25% in size)
Outline: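 Quantitative high-throughput format. HEK293T cells expressing ATAD5 fused to luciferase were plated at 2,000 cells/well and treated 15.5 hr with compound versus DMSO. Viability was determined by fluorescent live-cell protease substrate, 30 min at 37C.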

[3] = qHTS assay for small molecule disruptors of the mitochondrial membrane potential - cell viability (AID 720634; calls by dose curve;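 further: human HepG2 liver cancer cells; series mostly up to about 83 µM; nearly all actives have a fitted effect of over 20% in size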)
Outline: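 Same-well counter-screen: following the MMP dye addition, CellTiter-Glo was added to 1 hr compound-treated HepG2 cells and luminescence read after 30 min at room temperature.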

[4] = qHTS assay for small molecule disruptors of the mitochondrial membrane potential (AID 720635)
Outline: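 HepG2 cells exposed to compound 1 hr at 37C, then Mito-MPS dye 30 min. Ratio read of aggregate (540/590 nm) versus monomer (490/535 nm) fluorescence.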

[5] = qHTS assay to test for compound auto fluorescence at 590 nm (red) in HepG2 cells (AID 720674)
Outline: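 Seeding: 2,000 HepG2 cells/well, MEM/10% FBS, overnight 37 C. Dosing: compound vs DMSO. Incubation: 1 hr, 37 C, 5% CO2. Read: fluorescence 540 ex/590 em, Rose Bengal sodium as red reference.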

[6] = qHTS assay to test for compound auto fluorescence at 535 nm (green) in HepG2 cells (AID 720675)
[7] = qHTS assay to test for compound auto fluorescence at 590 nm (red) in HEK293 cells (AID 720679)
Outline: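 HEK293 cells (2,000/well, 10% dialyzed FBS) attached 4-5 hr, then dosed with compound or DMSO and incubated overnight at 37C, 5% CO2. Red fluorescence read at 540/590 nm, Rose Bengal sodium as reference fluorophore.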

[8] = qHTS assay to test for compound auto fluorescence at 535 nm (green) in HEK293 cells (AID 720680)
[9] = qHTS assay to test for compound auto fluorescence at 460 nm (blue) in HEK293 cell free culture (AID 720681)
Outline: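 Compounds were added to cell-free DMEM with 10% FBS and fluorescence read directly. The blue channel used 405 nm excitation and 460 nm emission, with triamterene as the reference fluorophore.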

[10] = qHTS assay to test for compound auto fluorescence at 535 nm (green) in HEK293 cell free culture (AID 720682)
Outline: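 Steps: dispense DMEM/10% FBS into empty wells; pin in compound or DMSO; measure fluorescence at 485/535 nm. Values are fluorescein equivalents.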

[11] = qHTS assay to test for compound auto fluorescence at 590 nm (red) in HEK293 cell free culture (AID 720683)
Outline: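 Cell-free wells of DMEM with 10% FBS received compound, and intrinsic fluorescence was read at excitation/emission 540/590 nm. Values expressed as equivalence to Rose Bengal sodium.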

[12] = qHTS assay to test for compound auto fluorescence at 460 nm (blue) in HepG2 cell free culture (AID 720685)
Outline: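 Cell-free plates of MEM plus 10% FBS received 23 nL compound or DMSO vehicle; blue-channel (405/460 nm) intensity scored against triamterene as reference fluorophore.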

[13] = qHTS assay to test for compound auto fluorescence at 535 nm (green) in HepG2 cell free culture (AID 720686)
[14] = qHTS assay to test for compound auto fluorescence at 460 nm (blue) in HepG2 cells (AID 720687)
Outline: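 HepG2 cells in MEM with 10% FBS, attached overnight at 37 C, were exposed to compound or DMSO for 1 hr at 37 C, 5% CO2. Blue fluorescence was read at 405/460 nm, with triamterene as reference fluorophore.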

[15] = qHTS assay to test for compound auto fluorescence at 460 nm (blue) in HEK293 cells (AID 720678)
Outline: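 HEK293 cells (2,000/well, medium with 10% dialyzed FBS) attached 4-5 hr, then exposed to compound overnight at 37C, 5% CO2. Blue fluorescence read at 405/460 nm, with triamterene as reference fluorophore.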

[16] = molecular target: Glucocorticoid receptor (Homo sapiens) (UniProt P04150); experiment: qHTS assay to identify small molecule agonists of the glucocorticoid receptor (GR) signaling pathway (AID 720691; active means well fitted activation curve with a large enough effect in the signal ratio in the repeat runs, not every such curve was filed as active; the % refers to the signal ratio)
Glucocorticoid receptor (Homo sapiens), sequence (P04150 whole entry, looked up): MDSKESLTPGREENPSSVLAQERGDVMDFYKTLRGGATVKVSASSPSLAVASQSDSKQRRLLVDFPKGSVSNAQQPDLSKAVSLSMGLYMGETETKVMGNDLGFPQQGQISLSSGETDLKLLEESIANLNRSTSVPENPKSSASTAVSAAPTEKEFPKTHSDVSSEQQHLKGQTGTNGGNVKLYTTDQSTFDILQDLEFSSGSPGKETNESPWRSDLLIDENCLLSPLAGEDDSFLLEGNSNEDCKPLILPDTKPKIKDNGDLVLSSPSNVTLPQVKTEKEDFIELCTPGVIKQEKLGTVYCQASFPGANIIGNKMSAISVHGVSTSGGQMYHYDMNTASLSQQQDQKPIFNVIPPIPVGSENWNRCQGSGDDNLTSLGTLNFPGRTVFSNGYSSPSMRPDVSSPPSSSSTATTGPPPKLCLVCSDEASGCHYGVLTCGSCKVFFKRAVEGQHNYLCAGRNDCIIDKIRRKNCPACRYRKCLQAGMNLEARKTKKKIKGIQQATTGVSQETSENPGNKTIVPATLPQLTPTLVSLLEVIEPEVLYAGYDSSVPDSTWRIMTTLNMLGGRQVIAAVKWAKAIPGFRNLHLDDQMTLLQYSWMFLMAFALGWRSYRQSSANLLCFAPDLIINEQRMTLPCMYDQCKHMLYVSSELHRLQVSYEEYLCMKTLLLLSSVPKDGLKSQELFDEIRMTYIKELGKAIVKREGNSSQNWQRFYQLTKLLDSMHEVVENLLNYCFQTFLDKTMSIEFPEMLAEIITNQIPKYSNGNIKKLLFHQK
Outline: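 A HeLa cervical cancer line expressing GR and a glucocorticoid response element-driven beta-lactamase gene is treated with compounds for 18 h; LiveBLAzer B/G FRET substrate is then applied and fluorescence read.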

[17] = qHTS assay to test for compound auto fluorescence at 590 nm (red) in HepG2 cell free culture (AID 720684)
Outline: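 Auto fluorescence equivalency versus Rose Bengal sodium, red channel Ex/Em 540/590 nm; compounds in cell-free MEM/10% FBS; DMSO vehicle control.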

Measured: Potency

CC(C)(C#N)C(C)(C)C#N
inactive: [1] | [2] | [3] | [4] | [5] | [6] | [7] | [8] | [9] | [10] | [11] | [12] | [13] | [14]

O=C(NC(=O)c1cc(F)c(F)cc1Cl)Nc1cc(F)ccc1N1CCC(C(=O)O)CC1
inactive: [1] | [2] | [5] | [6] | [15] | [7] | [8] | [9] | [10] | [11] | [12] | [13] | [14] | [16]

CCCCC#N
inactive: [1] | [2] | [3] | [4] | [6] | [7] | [8] | [9] | [10] | [11] | [17] | [12] | [13] | [14]

Reference: PubChem BioAssay (Tox21)
